# Screening data as filed in PubChem.
# Only a selection was taken, and hits are over-represented in it overall.
# Sfp inh – Sfp phosphopantetheinyl transferase inhibition; Q9F4F7; Biochemical Sfp PPTase activity, qHTS; Potency, µM, for inactives: largest response in the series, negative = inhibition, most hits filed as inhibitors; 3.5% of 310,000 active;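 note: the enzyme is Sfp with the accession as filed and its product quenches rhodamine fluorescence; 0% = enzyme reaction without inhibitor and -100% = no enzyme wells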
#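 With Hepes-Na pH 7.6 buffer containing 10 mM MgCl2, Sfp (15 nM) modified BHQ-2-YbbR (12.5 uM) using rhodamine-CoA (5 uM). Two reads 30 minutes apart at 525/598 nm yielded each well's rate.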
# VDR inh – blocks the human vitamin D receptor; 0.93% of 400,000 active; P11473; Potency, µM, for inactives: max response, negative = inhibition, most hits filed as inhibitors; AID 504847; VDR-SRC2-3 peptide fluorescence polarization, 2 h; note: % is set by controls: 0 for no effect and ±100 for the full control effect
#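 Two reagent solutions held at 4 deg C in the dark were dispensed, compounds pinned at 23 nl, and the mixture incubated 2 h at room temperature. Read-out: fluorescence polarization of VDR–SRC2-3 peptide binding.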
# ALOX12 inh – blocks human arachidonate 12S-lipoxygenase | AID 1671190 | purified 12hLO, xylenol orange hydroperoxide absorbance | 1.1% of 580,000 active | Potency, µM (doses to about 108 µM), inactives show at the top dose activity change, negative = inhibition, most hits filed as inhibitors; note: % is set by controls: 0 for no effect and ±100 for the full control effect
# Target sequence (P18054 whole entry, looked up): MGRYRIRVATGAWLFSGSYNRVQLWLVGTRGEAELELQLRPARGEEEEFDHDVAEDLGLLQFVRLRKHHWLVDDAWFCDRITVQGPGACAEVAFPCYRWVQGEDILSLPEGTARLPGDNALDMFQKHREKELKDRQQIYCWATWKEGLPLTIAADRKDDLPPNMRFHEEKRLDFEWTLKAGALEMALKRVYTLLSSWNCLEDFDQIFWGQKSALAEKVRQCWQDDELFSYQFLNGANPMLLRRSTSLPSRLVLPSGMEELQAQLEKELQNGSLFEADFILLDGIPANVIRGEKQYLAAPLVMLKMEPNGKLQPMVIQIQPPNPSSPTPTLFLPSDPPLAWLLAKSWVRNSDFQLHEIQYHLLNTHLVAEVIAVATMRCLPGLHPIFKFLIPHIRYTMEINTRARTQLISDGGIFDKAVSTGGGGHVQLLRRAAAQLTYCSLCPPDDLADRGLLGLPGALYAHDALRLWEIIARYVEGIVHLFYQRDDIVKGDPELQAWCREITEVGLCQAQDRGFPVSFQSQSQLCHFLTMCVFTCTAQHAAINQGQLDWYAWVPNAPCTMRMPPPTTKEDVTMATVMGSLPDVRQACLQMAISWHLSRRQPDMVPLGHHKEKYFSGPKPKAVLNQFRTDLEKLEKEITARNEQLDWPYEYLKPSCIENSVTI
#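 Hydroperoxide product was detected by ferrous iron/xylenol orange as the 573 to 405 nm absorbance ratio. Arachidonic acid at 40 uM (final) was turned over for 30 min at room temperature by 150 nM human 12hLO, pH 7.0 Hepes buffer, after 15 min compound preincubation.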
# G9a inh – blocks human histone lysine methyltransferase G9a. Q96KQ7. G9a H3K9 monomethylation, AlphaScreen, 2 h. Potency, µM (doses to about 102 µM), for the others: at the top dose activity, negative = inhibition, most hits filed as inhibitors. 8.8% of 350,000 active. AID 504332; note: % is set by controls: 0 for no effect and ±100 for the full control effect; nearly all actives have a fitted effect of over 75% in size
#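 AlphaScreen detection with an anti-monomethyl H3K9 antibody quantified product after a 2 h room-temperature reaction containing 500 nM biotinylated H3K9 peptide, 20 µM SAM and 20 nM enzyme, which had been preincubated 15 min with compound.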
# GRP78 ERSR act – induces the endoplasmic reticulum stress response in human glioma cells. U87-MG GRP78 promoter luciferase reporter, 16 h. Potency, µM, inactives show top-dose activation, most hits filed as activators. 0.02% of 420,000 active. AID 602332; note: series mostly up to about 76 µM; % of control where 0% means no effect; nearly all actives have a fitted effect of over 35% in size
#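 Stably transfected U87-MG glioma cells carrying a GRP78-based luciferase sensor; 16 h compound incubation. Luminescence end-point read 10 min after Bright-Glo addition at room temperature.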
# * = called active by the depositor; ? = inconclusive; . = no result shown; [ ] = remark or other dose. Calls come from the whole dose curve; as a rule, active = well fitted curve in the direction sought with a large enough effect; inconclusive = small, poorly fitted or top-dose-only effect, or another doubt; inactive = no such curve, though single readings can be large; an effect the other way counts as inactive or inconclusive. Potency is the fitted concentration of half-maximal effect.
SMILES,Sfp inh,VDR inh,ALOX12 inh,G9a inh,GRP78 ERSR act
COc1cc(-c2ccnc3nc(CCc4ccccc4)nn23)cc(OC)c1OC,.,.,37%,.,.
CCOC(=O)C1=C(O)/C(=C\c2cc(C)n(-c3ccc(F)cc3)c2C)N=C1C,-17%,3%,35µM*,?,-2%
COc1ccc(C(=O)c2c(O)cc(-c3ccc(OC)cc3)oc2=O)cc1,10%,?,?,?,-4%
NC(=O)NNC(=O)Nc1ccccc1,.,.,37%,.,.
COc1cc(NS(=O)(=O)c2ccc(NC(=S)NC(=O)/C=C/c3ccc(OC)c(OC)c3)cc2)ncn1,-9%,-28%,-14%,40µM*,0%
O=C(Nc1ccc(O)c2c(=O)cc(-c3ccccc3Cl)oc12)c1ccccc1Cl,-22%,-5%,-11%,?,-4%
NS(=O)(=O)c1ccc(NC(=O)CSc2ccccn2)cc1,79µM*,-1%,0%,-48%[59 µM],1%
O=C1c2cccc3cccc(c23)C(=O)C1(O)O,.,?,?,.,-4%
O=C(C[n+]1ccccc1)c1ccc(NC(=O)c2ccccc2)cc1,-7%,-2%,?,16µM*,-2%
CC1Nc2nc(N(C)C)[nH]c(=O)c2NC1C (configuration not stated),-8%,-28%,-26%,3.2µM*,-5%
CS(=O)(=O)c1ccc(NC(=O)COc2ccccc2C(N)=O)cc1,.,.,20%,.,.
CN(C)CCC(=O)NCC1OCCc2ccccc21 (configuration not stated),-3%,-16%,0%,?,-3%
CCCn1c(SCc2ncc(-c3ccc(F)cc3)o2)n[nH]c1=O,.,.,-17%,.,.
CCOC(=O)c1c(-c2ccccc2)csc1NC(=O)c1cc(-c2ccc(Cl)cc2)on1,.,?,0%,18µM*,-1%
Cc1nn(C)c2ncc(NC(=O)CCc3ncc(-c4ccc(F)cc4F)o3)cc12,.,.,3%,.,.
CCCCCCOc1ccc(C(=O)CCN(C)C)cc1,.,.,32µM*,.,.
Nc1c(S(=O)(=O)c2ccccc2)c2nc3ccccc3nc2n1Cc1ccco1,20µM*,63%,?,-3%[12.7 µM],0%
CC1CCCCN1C(=O)CSc1nc(C2CC2)nc2c1cnn2-c1ccccc1 (configuration not stated),20µM*,-10%,?,?,1%
O=C(Cc1ccc(-n2cccc2)cc1)NC1CCCCC1,-3%,6%,0%,-29%,-2%
CC(c1ccc(O)cc1)(c1ccc(O)cc1)c1ccc(CCBr)cc1,-3%,21%,?,79µM*,-5%
Cc1ccc(-c2nnc(SCc3cccc(S(=O)(=O)N4CCOCC4)c3)n2N)cc1,.,.,-24%,.,.
COC(=O)c1c(C)nc(C)c(C(=O)OC)c1-c1ccc(OC)c(OC)c1,20%,-3%,-5%,4%,-1%
COc1ccc2nc(C)cc(Nc3ccc(N4CCN(C)CC4)cc3)c2c1,0%,6%,4%,45µM*,-3%
O=C(NC1CCCc2ccccc21)c1cc(Cl)ccn1 (configuration not stated),-27%,12%,-14%,25µM*,3%
CC(=O)N1CCC2(CC1)OC(=O)N(Cc1ccc(O)cc1)C2(C)c1ccccc1 (configuration not stated),.,.,30%[176 µM],.,.
SMILES,Sfp inh,VDR inh,ALOX12 inh,G9a inh,GRP78 ERSR act
CSCC(=O)NCCc1cccs1,.,.,19%,.,.
C=CCNc1nc2c(c(=O)n(C)c(=O)n2C)n1Cc1ccccc1,.,.,4%,.,.
CC(NC(=O)NOCc1ccccc1)c1ccccn1 (configuration not stated),.,.,32%,.,.
NS(=O)(=O)c1ccc(NC(=O)CSc2cn[nH]n2)cc1,12%,2%,0%,45µM*,-3%
COc1ccc(N2C(=O)CCC2(C)C(=O)NC2CCCC2)c(OC)c1 (configuration not stated),.,.,12%,.,.
Cc1nn(C)cc1-c1n[nH]c(=S)n1-c1ccc(Cl)cc1,?,-20%,?,5.6µM*,-5%
Cc1ccccc1C1CC(=O)NC2=C1C(=O)CC(C)(C)C2 (configuration not stated),.,.,-4%,.,.
CCN1CCN(C(=O)C(=O)c2cn(CC(=O)N3CCCC3)c3ccccc23)CC1,6%,6%,3%,-5%,-3%
COCCn1c(C)c(C)c(S(=O)(=O)c2ccccc2)c1NC(=O)c1ccc(OC)cc1,.,.,-17%,.,.
O=C(C1CCC1)N1CCC(c2nc(-c3ccc4nc[nH]c4c3)no2)CC1,.,.,38%,.,.
CC1(C)Cc2c(ccc3ccccc23)/C(=C/C#N)N1,-24%,-7%,40µM*,50µM*,0%
O=c1c2nccnc2[nH]c(=S)n1Cc1ccccc1,-21%,1%,-28%,40µM*,-3%
COc1cc(C(=O)Nc2c(C(=O)O)[nH]c3ccc(C)cc23)cc(OC)c1OC,-1%,12%,1%,?,0%
COc1cc2c(cc1OC)-c1c(c(C(=O)NCCN3CCOCC3)nn1-c1ccccc1)C2,.,.,11%,.,.
CC1CN(C(=O)N2CCC(C(=O)NC3CCCCCC3)CC2)c2cc(Cl)ccc2O1 (configuration not stated),.,0%,3%,?,0%
Cc1cc(CN(C)c2ccc(-c3nc(COc4ccccc4)no3)cn2)on1,.,.,100%,.,.
CO/N=C(\C(=O)O)c1cn2ccsc2n1,.,.,2.2µM*,.,.
CCC(=O)Nc1nnc(SCc2ccc(F)cc2)s1,11%,3%,29%,8.9µM*,4%
O=C(OCc1ccc(-c2ccccc2)cc1)c1ccc(CO)cc1,.,.,2%,.,.
COc1cc(NC(=S)NC(=O)c2ccc(C)cc2C)ccc1NC(=O)c1cccs1,3%,-4%,5µM*,?,-3%
NC(=O)c1ccc(-n2c(CCC(=O)O)ccc2-c2cccs2)cc1,-15%,-19%,-15%,28µM*,0%
O=C(/C=C/c1ccccc1)OCCCc1ccccc1,.,.,16%,.,.
CN(C)CCSc1nnc2[nH]c3ccccc3c2n1,-25%,1%,-24%,1.4µM*,-3%
OC[C@@H]1O[C@H](CNCc2ccc(F)cc2)[C@H](N2CCOCC2)[C@@H]1O,.,.,28µM*,.,.
COc1ccc(C(=O)Oc2ccccc2Cl)cc1Br,.,.,-2%,.,.
SMILES,Sfp inh,VDR inh,ALOX12 inh,G9a inh,GRP78 ERSR act
C#CCNC(=O)c1ccccc1NCC(=O)Nc1ccccc1OC(F)F,.,.,-2%,.,.
CCc1cnc2c(c1SCC(=O)N1CCCCC1)c(=O)n(C)c(=O)n2C,.,-2%,1%,-3%[59 µM],-4%
C=CCn1c(SCC)nc2c1c(=O)[nH]c(=O)n2C,.,.,35%,.,.
CC(OC(=O)c1c[nH]c2ccccc12)C(=O)Nc1ccc(C(N)=O)cc1 (configuration not stated),.,.,-18%,.,.
CC1=NOC(=O)/C1=C/c1ccc2c(c1)OCO2,1%,32µM*,?,56µM*,-5%
CC1=CC(C)(C)Nc2ccc(OC(=O)c3ccco3)cc21,-8%,-10%,?,?,-13%
CC1(C)Nc2cccc3cccc(c23)N1,.,?,?,.,-2%
